Test [1] deals with Arylsulfatase A (Homo sapiens) (UniProt P15289). Briefly: qHTS screen for enhancers of Arylsulfatase A (ASA1): LOPAC Validation Assay (AID 720538). The method, boiled down:
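MLD patient fibroblasts (SV40, ASA-I179S), 1536-well; adhere 6 hrs; cpd 48h, 37 degree C, 5% CO2; pNCS 0.5mM final in lysis buffer, 14h RT; stop 1N NaOH final; fluor. Ex525/Em598.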
Background: qHTS replaces the single test concentration by a dilution series.

The nature of test [2]: qHTS for compounds that reverse cellular toxicity of Amyloid beta (A-beta) peptide in yeast: LOPAC Validation Assay (AID 720559).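 Note: plate controls were DMSO for no effect and equimolar ferric chloride plus clioquinol rescue for full effect.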 The method, boiled down: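 Medium dispensed, compounds pinned, A-beta yeast suspension added; plates held at 30 C for 48 hr; absorbance measured at 600 nm to gauge growth; values scaled between DMSO and FeCl3/clioquinol (equimolar) controls.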
Test [3] in a line: qHTS for Activators of Parkin Expression: LOPAC Validation Assay (NLuc Reporter) (AID 720572). The method, boiled down: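 Cells harboring the Parkin-promoter coincidence reporter were treated for 24 h at seven concentrations. NLuc output was measured sequentially after the FLuc channel and scaled between DMSO and positive control values.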
A short description of test [4]: qHTS for Activators of Parkin Expression: LOPAC Validation Assay (FLuc Reporter) (AID 720573). In short, it runs like this: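 Cells seeded, 24 h; compounds pinned, 7-pt dose response; 24 h at 37 C/5% CO2; volume reduced; FLuc reagent 10 min RT; luminescence read. Normalization: DMSO = 0, positive control = 100%.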
In test [5] the target is T1, Hexokinase-4 (Homo sapiens) + Glucokinase regulatory protein (Homo sapiens) (UniProt P35557+Q14397). In words: qHTS assay for inhibitors of recombinant human GCK-GKRP interaction: Diaphorase-coupled assay (AID 743205). The method, boiled down:
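25 mM Hepes pH 7.6, 5 mM glucose, 0.4 mM ATP, 4 U/ml G6PDH; 10 nM each GST-GCK/FLAG-GKRP. Kinetic fluorescence read, 1/min × 30 min. Normalized: DMSO ± enzyme = max/min.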

Test [6] concerns the target T1, Hexokinase-4 (Homo sapiens) + Glucokinase regulatory protein (Homo sapiens). Briefly: qHTS assay for inhibitors of recombinant human GCK-GKRP interaction: ADP-Glo assay (AID 743206).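 Note: plate controls were DMSO plus enzyme for no effect and no enzyme for full effect.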 The method, boiled down: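 Pin-transferred compounds meet a 15 nM GST-GCK/15 nM FLAG-GKRP/2 uM S6P mix (dispense concentrations). ATP is then added to 0.4 mM final with 5 mM glucose, and the reaction runs 60 min at room temperature. ADP is quantified luminescently.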

For test [7] the target is unchanged. Briefly: qHTS assay for inhibitors of recombinant human GCK-GKRP interaction: HTRF assay (AID 743207).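 Note: 0% = DMSO with GCK present and -100% = DMSO wells lacking GCK.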 In short, it runs like this: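 5 nM GST-GCK + 5 nM FLAG-GKRP + 2 uM S6P, pH 7.1 buffer (25 mM Hepes, 2 mM MgCl2, 25 mM KCl, 1 mM DTT, Tween/BSA); pin-transferred cpd; anti-FLAG XL665/anti-GST K; 60 min RT; HTRF.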
Test [8] can be described thus: qHTS Assay for Identifying Gametocytocidal Compounds (AID 743244).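 For max response: % is set by controls: 0 for no effect and ±100 for the full control effect; actives lower the fluorescent signal which means gametocytes are killed.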 Note: potency is the fitted concentration of half-maximal effect. The settings on record: P. falciparum 3D7 stage III-V gametocytes, alamarBlue, 72 h; max response: stronger effect = lower value. In short, it runs like this: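 In this qHTS viability screen, late-stage 3D7 gametocytes are incubated with compound for 72 h, then with alamarBlue for 24 h; reduced resorufin fluorescence marks killing.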

A short description of test [9]: qHTS profiling of the MIPE4 collection as inhibitors of Plasmodium falciparum (3D7) proliferation (AID 743344; call rule not given here;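 note: scaled between DMSO vehicle wells and 0.29 µM artemisinin as full inhibition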). The following applies: P. falciparum 3D7 in erythrocytes, SYBR Green DNA fluorescence, 72 h; at 28.5 µM (top of the series) unless noted. The method, boiled down: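 Parasite DNA was quantified by SYBR Green I fluorescence (ex 485, em 535 nm) after overnight lysis in saponin/Triton buffer at room temperature. Cultures at 0.3% parasitemia and 2.5% hematocrit were first exposed to compound for 72 h at 37 C; signals were normalised to artemisinin (0.29 uM) and vehicle wells.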

Where “and” joins values, the source holds several entries; their conditions need not be identical. Identical values can stand only once. Records with an inconclusive call do not appear. Calls of active or inactive are those of the source. Unless noted, calls come from the whole dose curve; as a rule, active = well fitted curve in the direction sought with a large enough effect; inconclusive = small, poorly fitted or top-dose-only effect, or another doubt; inactive = no such curve, though single readings can be large; an effect the other way counts as inactive or inconclusive.

T1 sequence (P35557 whole entry, looked up): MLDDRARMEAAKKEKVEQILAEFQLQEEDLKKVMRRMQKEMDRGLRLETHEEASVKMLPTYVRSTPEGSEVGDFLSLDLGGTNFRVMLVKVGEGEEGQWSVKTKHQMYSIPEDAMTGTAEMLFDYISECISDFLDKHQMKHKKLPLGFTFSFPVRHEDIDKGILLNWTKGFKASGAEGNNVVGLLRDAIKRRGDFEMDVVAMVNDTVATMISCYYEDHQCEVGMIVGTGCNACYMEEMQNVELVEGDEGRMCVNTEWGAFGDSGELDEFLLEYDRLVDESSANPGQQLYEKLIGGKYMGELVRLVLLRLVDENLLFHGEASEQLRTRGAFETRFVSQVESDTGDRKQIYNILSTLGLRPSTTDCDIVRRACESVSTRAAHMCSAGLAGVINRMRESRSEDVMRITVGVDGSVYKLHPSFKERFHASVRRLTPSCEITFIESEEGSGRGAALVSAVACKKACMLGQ
T1 sequence (Q14397 whole entry, looked up): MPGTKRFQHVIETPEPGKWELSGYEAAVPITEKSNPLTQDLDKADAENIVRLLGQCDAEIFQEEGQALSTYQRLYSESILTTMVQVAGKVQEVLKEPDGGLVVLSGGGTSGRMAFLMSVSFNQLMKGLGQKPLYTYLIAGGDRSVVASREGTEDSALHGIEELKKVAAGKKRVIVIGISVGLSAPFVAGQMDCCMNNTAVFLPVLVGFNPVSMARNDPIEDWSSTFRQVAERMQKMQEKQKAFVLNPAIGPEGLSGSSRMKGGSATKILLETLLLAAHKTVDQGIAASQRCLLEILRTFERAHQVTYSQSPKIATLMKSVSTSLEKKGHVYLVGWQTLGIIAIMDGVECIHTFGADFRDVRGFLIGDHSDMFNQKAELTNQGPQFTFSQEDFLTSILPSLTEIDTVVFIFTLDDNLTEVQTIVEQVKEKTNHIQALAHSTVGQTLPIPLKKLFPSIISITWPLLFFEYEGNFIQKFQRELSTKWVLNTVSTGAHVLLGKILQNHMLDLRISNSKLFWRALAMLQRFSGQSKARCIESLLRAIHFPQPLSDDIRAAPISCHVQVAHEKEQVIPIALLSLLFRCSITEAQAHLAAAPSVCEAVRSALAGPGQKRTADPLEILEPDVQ
Arylsulfatase A (Homo sapiens), sequence (P15289 whole entry, looked up): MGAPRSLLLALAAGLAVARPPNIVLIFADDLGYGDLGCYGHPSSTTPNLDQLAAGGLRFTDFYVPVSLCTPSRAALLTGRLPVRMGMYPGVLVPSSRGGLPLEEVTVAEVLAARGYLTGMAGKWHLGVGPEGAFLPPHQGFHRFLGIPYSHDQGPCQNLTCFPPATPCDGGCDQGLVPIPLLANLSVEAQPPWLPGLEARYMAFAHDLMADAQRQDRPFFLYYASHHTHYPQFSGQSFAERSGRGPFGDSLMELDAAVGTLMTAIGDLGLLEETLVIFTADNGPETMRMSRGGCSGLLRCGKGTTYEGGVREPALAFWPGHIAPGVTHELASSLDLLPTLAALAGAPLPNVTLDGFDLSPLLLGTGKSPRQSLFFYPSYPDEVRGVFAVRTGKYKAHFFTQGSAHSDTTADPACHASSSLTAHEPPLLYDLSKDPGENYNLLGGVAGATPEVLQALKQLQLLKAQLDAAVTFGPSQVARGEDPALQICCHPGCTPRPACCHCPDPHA

Regarding `Cc1cnc(C(=O)NCCc2ccc(S(=O)(=O)NC(=O)NC3CCCCC3)cc2)cn1`, the Potency entry in [1], in test [4], in [5], in test [6] and in [7] was “inactive” throughout. Also, the result in test [2] and in [3] was inactive. In [8], the max response was 32.6% (inactive) and 12.5% (inactive).
Take `CC(CCc1ccc(O)cc1)NCCc1ccc(O)c(O)c1` (stereo not drawn): the Potency result in test [1], in test [4], in test [5], in test [6] and in test [7] was “inactive” each time. In addition, the outcome in test [2] and in test [3] was inactive. For the same molecule, the max response in [8] was 27.1% (inactive). This molecule also returned a parasite growth, % of DMSO control in [9] of 52.3%.
As for `CN(C)c1nc(N(C)C)nc(N(C)C)n1`, the Potency result in [1], in test [4], in [5], in test [6] and in test [7] was “inactive” in each case. Also, the molecule was called inactive in test [2] and in test [3]. Further, in test [8], the max response is 17.1% (inactive) and -2.91% (inactive). In [9], the parasite growth, % of DMSO control is 89.4%.
As for `COc1ccccc1N1CCN(CC(O)COc2cccc3ccccc23)CC1` (stereo not drawn), the Potency entry in [1], in test [4], in test [5], in test [6] and in [7] was “inactive” each time. In addition, the result in [2] and in test [3] was inactive. Besides, in test [8], the max response was 7.63% (inactive) and 7.03% (inactive).
In the case of `CC1COc2c(N3CCN(C)CC3)c(F)cc3c(=O)c(C(=O)O)cn1c23` (stereo not drawn), the Potency entry in [1], in test [4], in test [5], in test [6] and in test [7] was “inactive” throughout. Besides, the molecule was called inactive in test [2] and in test [3]. Also, the max response in test [8] was 18.2% (inactive) and 27.4% (inactive). Also, the parasite growth, % of DMSO control in test [9] turned out to be 59.3%.
For `NC(CO)C(=O)NNCc1ccc(O)c(O)c1O` (stereo not drawn), the Potency result in [1], in test [4], in test [5], in test [6] and in test [7] was “inactive” each time. For the same molecule, the call in test [2] and in test [3] was inactive. The max response in test [8] was 0.751% (inactive). The molecule also yielded a parasite growth, % of DMSO control in [9] of 84.1%.
As to `Cc1ccccc1N1C(=O)c2cc(S(N)(=O)=O)c(Cl)cc2NC1C` (stereo not drawn), the Potency result in [1], in test [4], in test [5], in test [6] and in [7] was “inactive” each time. Also, the molecule was called inactive in test [2] and in test [3]. The max response in test [8] is 6.66% (inactive) and 10.8% (inactive) and 1.37% (inactive).
`CN(C)CCC=C1c2ccccc2C=Cc2ccccc21`: the Potency result in [1], in test [4], in [5], in test [6] and in test [7] was “inactive” each time. Moreover, the call in test [2] and in test [3] was inactive. The Potency in [8] is 10 µM (active).
As for `CC12CC3CC(C)(C1)CC(N)(C3)C2`, the Potency result in test [1], in [4], in test [5], in test [6] and in test [7] was “inactive” each time. Further, the outcome in test [2] and in test [3] was inactive. Also, in [8], the max response was 12.5% (inactive).
Turning to `NCCCCCC(=O)O`, the Potency entry in [1], in test [4], in [5], in test [6] and in test [7] was “inactive” each time. The molecule was classed as inactive in test [2] and in test [3]. For the same molecule, the max response in test [8] is -0.169% (inactive) and -6.11% (inactive). Moreover, in test [9], the parasite growth, % of DMSO control was 417%.
Turning to `Nc1nnc(-c2cccc(Cl)c2Cl)c(N)n1`, the Potency result in test [1], in [4], in [5], in test [6] and in test [7] was “inactive” in each case. Further, the outcome in [2] and in test [3] was inactive. Besides, the max response in test [8] is 5.45% (inactive) and 12.4% (inactive).
